34 compounds from PubChem BioAssay (EPA / NIEHS) can be followed below.

Where “and” joins values, the source holds several entries; their conditions need not be identical. Identical values can stand only once. Results filed as inconclusive are left out. A structure can be active in one record and inactive in another. Calls of active or inactive are those of the source. Rule for the calls: active = hit-call score of the fitted dose curve at least 0.9, where 1 is the maximum; inconclusive = response in the unintended direction; inactive = score below 0.9.

Chain of Oxysterols receptor LXR-alpha (Homo sapiens) (Q13133 whole entry, looked up): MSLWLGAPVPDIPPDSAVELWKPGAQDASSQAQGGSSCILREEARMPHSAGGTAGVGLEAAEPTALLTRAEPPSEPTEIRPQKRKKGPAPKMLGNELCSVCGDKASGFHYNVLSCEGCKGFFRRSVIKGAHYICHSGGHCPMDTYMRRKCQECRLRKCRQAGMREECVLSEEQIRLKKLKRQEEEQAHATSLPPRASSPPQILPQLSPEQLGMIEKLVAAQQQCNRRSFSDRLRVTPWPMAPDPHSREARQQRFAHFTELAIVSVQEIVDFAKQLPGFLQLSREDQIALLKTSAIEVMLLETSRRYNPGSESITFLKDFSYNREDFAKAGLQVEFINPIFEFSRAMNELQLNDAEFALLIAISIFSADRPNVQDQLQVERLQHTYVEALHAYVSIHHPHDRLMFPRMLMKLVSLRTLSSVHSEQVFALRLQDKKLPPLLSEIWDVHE

For the assay, the target named is Oxysterols receptor LXR-alpha (Homo sapiens) (UniProt Q13133). The assay can be described thus: ATG_LXRa_TRANS: Attagene TRANS-FACTORIAL HepG2 Assay for human Liver X Receptor alpha (LXRa) (AID 2282980). The conditions noted are these: HepG2 Attagene TRANS reporter, LXRa transactivation. How it is done:
ATG_TRANS is a cell-based, multiplexed-readout assay that uses HepG2, a human liver cell line, with measurements taken at 24 hours after chemical dosing in a 24-well plate.ATG_LXRa_TRANS is one of 30 assay component(s) measured or calculated from the ATG_TRANS assay. It is designed to make measurements of mRNA induction, a form of inducible reporter, as detected with fluorescence intensity signals by Reverse transcription polymerase chain reaction (RT-PCR) and Capillary electrophoresis technology.Data from the assay component ATG_LXRa_TRANS was analyzed into 1 assay endpoint. This assay endpoint, ATG_LXRa_TRANS, was analyzed in the positive analysis fitting direction relative to DMSO as the negative control and baseline of activity. Using a type of inducible reporter, measures of mRNA for gain-of-signal activity can be used to understand the reporter gene at the transcription factor-level as they relate to the gene NR1H3. Furthermore, this assay endpoint can be referred to as a primary readout, because this assay has produced multiple assay endpoints where this one serves a reporter gene function. To generalize the intended target to other relatable targets, this assay endpoint is annotated to the nuclear receptor intended target family, where the subfamily is non-steroidal.
Human liver HepG2 cells are transiently transfected with multiple reporter transcription units (MRTUs) in 6-well plates using FuGene 6 reagent (Roche; 3 ml FuGene/1 mg DNA). The MRTU constructs are regulated by a cis-regulating element (promoter). […] A major difference between the CIS and TRANS system is that in CIS activities of endogenous TFs are measured, whereas the TRANS assay evaluates changes in activities of exogenous, chimeric NR-Gal4 proteins. […] At the end of 24 hour incubation, total RNA was isolated using TriZol reagent (Invitrogen). The isolated RNA is then reverse-transcribed using oligo(dT) primer and Mo-MLV reverse transcriptase (Invitrogen) with DNAse I (Ambion) treatment for 30 min. The one-tenth of the produced cDNA was amplified by PCR using Taq DNA polymerase (Invitrogen) and two reporter sequence-specific primers. The PCR products were fluorescently labeled by primer extension with 6-arboxyfluorescein (6-FAM) 5'-labeled reporter sequence-specific primer (2 min at 95 C, 20 s at 68 C and 10 min at 72 C) and these products were digested with 5U of HpaI (New England Biolabs) for 2h at 37 C. The fragments were purified using Qiaquick PCR columns (Qiagen), analyzed on an ABI 3130xL genetic analyzer (Applied Biosystems) with peak positions identified by using a set of X-rhodamine (ROX)-labeled MapMarker1000 molecular weight standards (BioVentures). The raw capillary electrophoresis data was processed using Attagraph software (Attagene).
With `N#Cc1ccc(N(CC(N)=O)CC(F)(F)F)cc1C(F)(F)F`, the result was inactive. `Cc1cc(O)ccc1Cl`: the AC50 was 24.3 µM (active). For `CC(C)(c1ccccc1)c1ccc(O)cc1`, the result was inactive. Turning to `Nn1cnnc1`, the compound was called inactive. For `CCOP(=S)(OCC)SCSC(C)(C)C`, the AC50 is 12 µM (active) and 12.9 µM (active). As to `O=C(N[C@H]1CN2CCC1CC2)c1cc2ccoc2cn1`, the compound was classed as inactive.

`COS(=O)(=O)OC`: the outcome was inactive. As to `Cc1ccccc1CO[C@@H]1C[C@@]2(C(C)C)CC[C@]1(C)O2`, the AC50 was 32 µM (active).

`CCC(=O)O[C@H]1CC[C@H]2[C@@H]3CCC4=CC(=O)CC[C@]4(C)[C@H]3CC[C@]12C`: the compound was classed as inactive and the AC50 is 25.3 µM (active). Turning to `NS(=O)(=O)C(F)(F)C(F)(F)C(F)(F)C(F)(F)C(F)(F)C(F)(F)C(F)(F)C(F)(F)F`, the result was inactive.

On to `CCOC(=O)C(O)(c1ccc(Cl)cc1)c1ccc(Cl)cc1`, for which the compound was called inactive. On to `CCCCCCCCCc1ccc(O)cc1`, for which the compound was called inactive. Regarding `CCNc1nc(NC(C)C)nc(SC)n1`, the result was inactive. Turning to `O=S(=O)(O)C(F)(F)C(F)(F)C(F)(F)C(F)(F)C(F)(F)C(F)(F)F`, the call was inactive. Consider `Oc1c(Cl)c(Cl)c(Cl)c(Cl)c1Cl`, for which the outcome was inactive. For `ClC(Cl)=C(c1ccc(Cl)cc1)c1ccc(Cl)cc1`, the result was inactive. As to `Cc1cc(-c2ccc(N)c(C)c2)ccc1N`, the outcome was inactive. On to `Cc1ccccc1O`, for which the compound was classed as inactive. For the compound `O=C(NC(=O)c1c(F)cccc1F)Nc1cc(Cl)c(OC(F)(F)C(F)F)c(Cl)c1`, the compound was called inactive. Regarding `CCC(C)(c1ccc(O)cc1)c1ccc(O)cc1`, the outcome was inactive.

For `O=C(O)C(F)(F)C(F)(F)C(F)(F)C(F)(F)C(F)(F)F`, the outcome was inactive. Consider `O=C(O)C(F)(F)C(F)(F)C(F)(F)C(F)(F)C(F)(F)C(F)(F)C(F)(F)C(F)(F)C(F)(F)F`, for which the call was inactive. Turning to `CN(C)c1nc(=O)n(C2CCCCC2)c(=O)n1C`, the compound was called inactive. `CCC(C)c1cc([N+](=O)[O-])cc([N+](=O)[O-])c1O` (stereo not given): the compound was classed as inactive. Consider `Clc1ccc(Cl)cc1`, for which the result was inactive. In the case of `CC(C)C(=O)OCC(C)(C)C(OC(=O)C(C)C)C(C)C` (stereo not given), the compound was classed as inactive. Regarding `CC(C)(O)C(=O)Nc1ccc([N+](=O)[O-])c(C(F)(F)F)c1`, the call was inactive. On to `C[C@]12CCC(=O)C=C1CC[C@@H]1[C@@H]2CC[C@@]2(C)[C@H]1CC[C@]2(C)O`, for which the compound was called inactive.

On to `O=S(=O)(O)C(F)(F)C(F)(F)C(F)(F)C(F)(F)F`, for which the outcome was inactive.

On to `Oc1ccc(Cl)cc1Cl`, for which the result was inactive. As for `C[C@]12CCC(=O)C=C1CC[C@@H]1[C@@H]2CC[C@]2(C)C(=O)CC[C@@H]12`, the result was inactive. `O=C(O)C(F)(F)C(F)(F)C(F)(F)C(F)(F)C(F)(F)C(F)(F)C(F)(F)C(F)(F)F`: the compound was classed as inactive. Same read-out and setting: the result for `C=CC(N)=O` reads “inactive”; that for `Clc1ccc(C(c2ccccc2Cl)C(Cl)(Cl)Cl)cc1` (stereo not given), “inactive”.

The AC50 is the concentration at which the activity in the assay is half-maximal.
